Assay results as given in PubChem BioAssay (Tox21).
The source made the active and inactive calls. The call rests on the fitted dose curve.

Molecular target: Thyrotropin-releasing hormone receptor (Homo sapiens) (UniProt P34981)
Test: qHTS assay to identify small molecule agonists of the thyrotropin-releasing hormone receptor (TRHR) signaling pathway (AID 1346891);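 further: HEK293 cells expressing TRHR with calcium dye readout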
Conditions: TRHR-HEK293 calcium fluorescence, agonist mode; series mostly up to 57.6 µM; activation: at the top concentration
Description: National Center for Advancing Translational Sciences [NCATS] NIH Chemical Genomics Center [NCGC] U.S. Environmental Protection Agency [EPA] National Institutes of Environmental Health Sciences [NIEHS] National Toxicology Program [NTP] Assay overview: Thyrotropin-releasing hormone (TRH) receptor (TRHR) is a G-protein-coupled receptor which binds the tripeptide thyrotropin releasing hormone. TRHR is found in the brain and, when bound by TRH, acts (through phospholipase C) to increase intracellular inositol trisphosphate. It plays a crucial role in the anterior pituitary where it controls the synthesis and secretion of thyroid stimulating hormone and prolactin. The TRHR-Hek293 assay is a cell-based assay, and it has the potential to screen G protein-coupled receptors. A compound/drug can either activate (agonist) or suppress (antagonist) GPCRs that can be monitored by levels of intracellular calcium. Using this assay, the Tox21 10K compound library was screened to identify potential TRHR agonists.
Assay Protocol Summary: The TRHR-Hek293 cells were dispensed at 1500cells/4uL/well in 1536-well black-clear bottom plates using a Multidrop dispenser. After the assay plates were incubated at a 37 C/5% CO2 incubator for 18 hours, 4 uL of Dye-Loading Solution was added to each well. The plates were incubated at 37 C for 2 hours. For agonist mode, 23 nL of compounds dissolved in DMSO, positive controls or DMSO only was transferred to the assay plate by a pin tool. The fluorescence intensity in the plates was measured using FDSS 7000EX kinetic plate reader for 3 min at 1 sec intervals. Each test compound was measured at 15 concentrations and in triplicates.
On the % scale 0 is the no-effect control and ±100 the full control effect.

Chain of Thyrotropin-releasing hormone receptor (Homo sapiens) (P34981 whole entry, looked up): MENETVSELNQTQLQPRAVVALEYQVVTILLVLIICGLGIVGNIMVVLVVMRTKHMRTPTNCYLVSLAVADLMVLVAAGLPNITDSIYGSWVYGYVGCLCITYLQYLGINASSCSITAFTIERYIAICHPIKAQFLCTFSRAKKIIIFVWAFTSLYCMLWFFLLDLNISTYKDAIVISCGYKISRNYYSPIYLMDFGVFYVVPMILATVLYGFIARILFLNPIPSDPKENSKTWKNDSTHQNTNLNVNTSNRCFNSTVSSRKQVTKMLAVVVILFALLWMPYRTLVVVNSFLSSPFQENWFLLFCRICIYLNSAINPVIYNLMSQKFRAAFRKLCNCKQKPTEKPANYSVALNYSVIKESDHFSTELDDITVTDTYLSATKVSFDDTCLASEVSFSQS

| Structure (SMILES) | activation |
| --- | --- |
| CCN(CCC#N)c1ccc(N=Nc2ccc([N+](=O)[O-])cc2)cc1 | -0.248% (inactive) |
| C=C(C)CCO | -0.0517% (inactive) |
| c1ccc(-c2nc3ccccc3[nH]2)cc1 | 0.237% (inactive) |
| C/C(=C\c1ccc(C(=O)O)cc1)c1ccc2c(c1)C(C)(C)CCC2(C)C | 13.3% [at 26.5 µM] (inactive) |
| CCOC(=O)OC(=O)OCC | -0.0512% (inactive) |
| O=c1cc[nH]cc1 | -0.387% (inactive) |
| SC1CCCCC1 | 0.0589% (inactive) |
| CCC(C)(C)c1ccc(CC(C)CN2C[C@@H](C)O[C@@H](C)C2)cc1 (stereo not given in full) | 2.11% [at 26.5 µM] (inactive) |
| O=C1C=CC(=O)N1c1cccc(N2C(=O)C=CC2=O)c1 | 11% (inactive) |
| CCc1cccc(CC)c1 | -0.613% (inactive) |
| CCCCCN=C(N)N/N=C/c1c[nH]c2ccc(OC)cc12 | -0.251% [at 26.5 µM] (inactive) |
| CCCCC/C=C\C=C\C(=O)OCC | -1.08% (inactive) |
| CC(C)(C)c1cc(CCC(=O)OCCSCCOC(=O)CCc2cc(C(C)(C)C)c(O)c(C(C)(C)C)c2)cc(C(C)(C)C)c1O | 0.311% [at 26.5 µM] (inactive) |
| CCCCCCCCCC[N+](C)(CCCCCCCCCC)CCC[Si](OC)(OC)OC | -0.349% (inactive) |
| CCCCCCCCCCCCS(=O)(=O)Cl | 0.0016% [at 11.8 µM] (inactive) |
| Oc1ccc(C2(c3ccc(O)c(C4CCCCC4)c3)CCCCC2)cc1C1CCCCC1 | -0.0294% (inactive) |
| CCSCC | -0.147% (inactive) |
| C[C@H]1O[C@@H](O[C@H]2CC[C@@]3(C)[C@H](CC[C@@H]4[C@@H]3C[C@@H](O)[C@]3(C)[C@@H](C5=CC(=O)OC5)CC[C@]43O)C2)C[C@H](O)[C@@H]1O[C@H]1C[C@H](O)[C@H](O[C@H]2C[C@H](O)[C@H](O[C@@H]3O[C@H](CO)[C@@H](O)[C@H](O)[C@H]3O)[C@@H](C)O2)[C@@H](C)O1 | -0.163% [at 26.5 µM] (inactive) |
| Oc1ccc2c(c1)CCC2 | 0.0689% (inactive) |
| Nc1cc([N+](=O)[O-])cc(Cl)c1O | 0.0189% (inactive) |

| Structure (SMILES) | activation |
| --- | --- |
| Cc1cc(F)ccc1-c1cc(N2CC[C@@H](O)[C@H]2CO)ncc1N(C)C(=O)C(C)(C)c1cc(C(F)(F)F)cc(C(F)(F)F)c1 | 0.326% (inactive) |
| CC1=CC[C@@H](C(C)(C)O)CC1 | -1.91% (inactive) |
| CCN(CC)c1ccc(C=O)cc1 | -0.0964% (inactive) |
| N#Cc1ccc(C/C(=N/NC(=O)Nc2ccc(OC(F)(F)F)cc2)c2cccc(C(F)(F)F)c2)cc1 | 0.403% (inactive) |
| CCCC(=O)c1cc(O)c(O)cc1O | 4.48% (inactive) |
| C=CC(=O)OCCOC1C2CCC1C1CC=CC12 (stereo not given) | -0.0878% [at 11.8 µM] (inactive) |
| O=C(O)CN(CCCN(CC(=O)O)CC(=O)O)CC(=O)O | 0.0527% [at 11.8 µM] (inactive) |
| C/C=C/C(=O)OCC(C)C | 0.136% (inactive) |
| CC1=C(/C=C/C(C)=C/C=C/C(C)=C\C(=O)O)C(C)(C)CCC1 | 5.05% (inactive) |
| C=Cc1ccc(O)c(OC)c1 | -0.707% (inactive) |
| C1=CCCC1 | -0.25% (inactive) |
| COc1cc2ncnc(Nc3cccc(Cl)c3)c2cc1OC | -0.271% [at 11.8 µM] (inactive) |
| CC1CCC(C(C)(C)O)CC1 (stereo not given) | -0.663% (inactive) |
| CCCOC(=O)c1ccc(O)cc1 | 0.999% (inactive) |
| Cc1ccc(C2OC[C@@H]3OC(c4ccc(C)cc4)O[C@H]([C@H](O)CO)[C@@H]3O2)cc1 (stereo not given in full) | -0.2% (inactive) |
| CC/C=C\C/C=C\C/C=C\CCCCCCCC(=O)OC | 2.87% (inactive) |
| O=C(CCN1CCC(c2ccccc2)C1)c1ccc2c(c1)OCCO2 (stereo not given) | 0.432% [at 26.5 µM] (inactive) |
| Cc1ccc2sc3cccc(C)c3c2c1 | -0.0238% (inactive) |
| CCCCCCCCCCCCN1CCCC1=O | 0.0089% (inactive) |
| C/C=C/C(=O)C1=C(C)C=CCC1(C)C | -0.388% (inactive) |
